# Assay results: PubChem BioAssay AID1159580 (chemical genetic matrix, 2015)
# Values joined by “and” are separate entries in the source; they are usually repeats but may differ in a detail not shown here. Equal values may be shown once. Screen size: about 5,500 compounds; about 2,000 (36%) were called active. Not shown: some 18% with an inconclusive outcome. Rule as the data show it: active = normalized growth mostly below about 0.91 (no sharp cut-off); inconclusive = no clear call, values can overlap the other calls; inactive = mostly above about 0.92. The list shows a part of the results.
# Experiment: chemical genetic growth profiling, strain panel (AID 1159580);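 also: tested at 20 µM; growth read once vehicle control cultures reached saturation at 30 °C; 1 = growth at the plate median or of vehicle wells; lower values mean less growth of the strain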
# Details: S. cerevisiae deletion strains, growth OD
smiles,measurement,setting,value
CC(C(=O)O)c1ccc2c(c1)[nH]c1ccc(Cl)cc12 (configuration not stated),normalized growth,"locus YAL013W, strain DEP1, stronger effect = lower value",1.02 (inactive)
same,normalized growth,"locus YAL021C, strain ccr4, stronger effect = lower value",0.949 (inactive)
same,normalized growth,"locus YAL026C, strain drs2, stronger effect = lower value",0.953 (inactive)
same,normalized growth,"locus YAL030W, strain snc1, stronger effect = lower value",0.979 (inactive)
same,normalized growth,"locus YBL061C, strain skt5, stronger effect = lower value",0.955 (inactive)
same,normalized growth,"locus YBR009C, strain hhf1, stronger effect = lower value",0.979 (inactive)
same,normalized growth,"locus YBR021W, strain FUR4, stronger effect = lower value",1 (inactive)
same,normalized growth,"locus YBR023C, strain chs3, stronger effect = lower value",0.973 (inactive)
same,normalized growth,"locus YBR171W, strain sec66, stronger effect = lower value",0.981 (inactive)
same,normalized growth,"locus YBR229C, strain ROT2, stronger effect = lower value",1.01 (inactive)
same,normalized growth,"locus YBR231C, strain swc5, stronger effect = lower value",0.981 (inactive)
same,normalized growth,"locus YBR279W, strain paf1, stronger effect = lower value",0.957 (inactive)
same,normalized growth,"locus YCL011C, strain gbp2, stronger effect = lower value",1 (inactive)
same,normalized growth,"locus YCL016C, strain dcc1, stronger effect = lower value",0.951 (inactive)
same,normalized growth,"locus YCL029C, strain bik1, stronger effect = lower value",0.982 (inactive)
same,normalized growth,"locus YCL061C, strain MRC1, stronger effect = lower value",0.978 (inactive)
same,normalized growth,"locus YCL069W, strain vba3, stronger effect = lower value",1.01 (inactive)
same,normalized growth,"locus YCR088W, strain abp1, stronger effect = lower value",0.973 (inactive)
same,normalized growth,"locus YDL005C, strain med2, stronger effect = lower value",0.975 (inactive)
same,normalized growth,"locus YDL035C, strain GPR1, stronger effect = lower value",1 (inactive)
same,normalized growth,"locus YDL040C, strain nat1, stronger effect = lower value",0.978 (inactive)
same,normalized growth,"locus YDL074C, strain BRE1, stronger effect = lower value",1.03 (inactive)
same,normalized growth,"locus YDL101C, strain DUN1, stronger effect = lower value",1.02 (inactive)
same,normalized growth,"locus YDL134C, strain PPH21, stronger effect = lower value",1.01 (inactive)
same,normalized growth,"locus YDL185W, strain tfp1, stronger effect = lower value",0.948 (inactive)
same,normalized growth,"locus YDL192W, strain arf1, stronger effect = lower value",0.954 (inactive)
same,normalized growth,"locus YDR001C, strain nth1, stronger effect = lower value",0.996 (inactive)
same,normalized growth,"locus YDR069C, strain doa4, stronger effect = lower value",0.984 (inactive)
same,normalized growth,"locus YDR101C, strain arx1, stronger effect = lower value",0.972 (inactive)
same,normalized growth,"locus YDR137W, strain rgp1, stronger effect = lower value",0.945 (inactive)
same,normalized growth,"locus YDR150W, strain NUM1, stronger effect = lower value",1.02 (inactive)
same,normalized growth,"locus YDR159W, strain sac3, stronger effect = lower value",0.895 (inactive)
same,normalized growth,"locus YDR162C, strain NBP2, stronger effect = lower value",1.02 (inactive)
same,normalized growth,"locus YDR195W, strain ref2",1.01 (inactive)
same,normalized growth,"locus YDR297W, strain sur2, stronger effect = lower value",0.983 (inactive)
same,normalized growth,"locus YDR318W, strain mcm21, stronger effect = lower value",0.972 (inactive)
same,normalized growth,"locus YDR334W, strain swr1, stronger effect = lower value",0.994 (inactive)
same,normalized growth,"locus YDR335W, strain msn5, stronger effect = lower value",0.984 (inactive)
same,normalized growth,"locus YDR388W, stronger effect = lower value",0.978 (inactive)
same,normalized growth,"locus YDR392W, strain spt3, stronger effect = lower value",0.832 (inactive)
same,normalized growth,"locus YDR502C, strain sam2, stronger effect = lower value",0.999 (inactive)
same,normalized growth,"locus YEL003W, strain gim4, stronger effect = lower value",0.996 (inactive)
same,normalized growth,"locus YEL037C, strain rad23, stronger effect = lower value",0.99 (inactive)
same,normalized growth,"locus YEL061C, strain CIN8 (second series), stronger effect = lower value",0.975 (inactive)
same,normalized growth,"locus YEL061C, strain CIN8, stronger effect = lower value",1 (inactive)
same,normalized growth,"locus YER015W, strain faa2, stronger effect = lower value",1 (inactive)
same,normalized growth,"locus YER016W, strain bim1, stronger effect = lower value",0.978 (inactive)
same,normalized growth,"locus YER110C, stronger effect = lower value",0.971 (inactive)
same,normalized growth,"locus YER111C, strain swi4, stronger effect = lower value",0.99 (inactive)
same,normalized growth,"locus YER155C, strain BEM2 (second series), stronger effect = lower value",0.952 (inactive)
same,normalized growth,"locus YER155C, strain BEM2, stronger effect = lower value",0.997 (inactive)
same,normalized growth,"locus YER167W, strain BCK2, stronger effect = lower value",1 (inactive)
same,normalized growth,"locus YFR010W, strain ubp6, stronger effect = lower value",0.999 (inactive)
same,normalized growth,"locus YGL078C, strain dbp3, stronger effect = lower value",0.988 (inactive)
same,normalized growth,"locus YGL086W, strain mad1, stronger effect = lower value",0.983 (inactive)
same,normalized growth,"locus YGL167C, strain pmr1, stronger effect = lower value",1 (inactive)
same,normalized growth,"locus YGL173C, strain kem1, stronger effect = lower value",0.961 (inactive)
same,normalized growth,"locus YGL227W, strain vid30, stronger effect = lower value",1 (inactive)
same,normalized growth,"locus YGL240W, strain doc1, stronger effect = lower value",0.92 (inactive)
same,normalized growth,"locus YGL248W, strain PDE1, stronger effect = lower value",1.01 (inactive)
same,normalized growth,"locus YGL253W, strain hxk2, stronger effect = lower value",0.968 (inactive)
same,normalized growth,"locus YGR078C, strain PAC10, stronger effect = lower value",1.02 (inactive)
same,normalized growth,"locus YGR135W, strain pre9, stronger effect = lower value",0.995 (inactive)
same,normalized growth,"locus YGR229C, strain SMI1, stronger effect = lower value",1.04 (inactive)
same,normalized growth,"locus YGR252W, strain gcn5, stronger effect = lower value",0.885 (inactive)
same,normalized growth,"locus YHR013C, strain ard1, stronger effect = lower value",0.96 (inactive)
same,normalized growth,"locus YHR027C, strain rpn1, stronger effect = lower value",0.991 (inactive)
same,normalized growth,"locus YHR030C, strain SLT2, stronger effect = lower value",1 (inactive) and 0.303 (active)
same,normalized growth,"locus YHR079C, strain IRE1 (second series), stronger effect = lower value",0.976 (inactive)
same,normalized growth,"locus YHR079C, strain IRE1, stronger effect = lower value",0.369 (active)
same,normalized growth,"locus YHR094C, strain hxt1, stronger effect = lower value",0.987 (inactive)
same,normalized growth,"locus YHR129C, strain ARP1, stronger effect = lower value",1 (inactive)
same,normalized growth,"locus YHR142W, strain chs7, stronger effect = lower value",0.971 (inactive)
same,normalized growth,"locus YHR200W, strain rpn10, stronger effect = lower value",0.98 (inactive)
same,normalized growth,"locus YIL066C, strain RNR3, stronger effect = lower value",0.994 (inactive)
same,normalized growth,"locus YIL073C, strain SPO22, stronger effect = lower value",0.971 (inactive)
same,normalized growth,"locus YIL125W, strain kgd1, stronger effect = lower value",0.929 (active)
same,normalized growth,"locus YIR030C, strain dcg1, stronger effect = lower value",0.992 (inactive)
same,normalized growth,"locus YJL092W, strain hpr5, stronger effect = lower value",0.982 (inactive)
same,normalized growth,"locus YJL095W, strain BCK1 (second series), stronger effect = lower value",0.988 (inactive)
same,normalized growth,"locus YJL095W, strain BCK1, stronger effect = lower value",1 (inactive) and 0.272 (active)
same,normalized growth,"locus YJL115W, strain asf1, stronger effect = lower value",0.985 (inactive)
same,normalized growth,"locus YJL129C, strain trk1, stronger effect = lower value",0.912 (inactive)
same,normalized growth,"locus YJL134W, strain LCB3, stronger effect = lower value",1.01 (inactive)
same,normalized growth,"locus YJL154C, strain vps35, stronger effect = lower value",0.99 (inactive)
same,normalized growth,"locus YJL164C, strain tpk1, stronger effect = lower value",0.982 (inactive)
same,normalized growth,"locus YJL166W, strain qcr8, stronger effect = lower value",1 (inactive)
same,normalized growth,"locus YJL168C, strain set2, stronger effect = lower value",0.983 (inactive)
same,normalized growth,"locus YJL187C, strain SWE1 (second series), stronger effect = lower value",1.01 (inactive)
same,normalized growth,"locus YJL187C, strain SWE1, stronger effect = lower value",0.97 (inactive)
same,normalized growth,"locus YJR043C, strain POL32, stronger effect = lower value",1.01 (inactive)
same,normalized growth,"locus YJR066W, strain TOR1, stronger effect = lower value",0.492 (active)
